MEKK2wt PB1 HTS: raises or lowers MEK5 binding to wildtype human MEKK2 PB1 domain. Q9Y2U5. bead flow cytometry, Alexa488-MEK5 binding to MEKK2 WT; actives lie on both sides. binding response (% of control), % at 10 µM. 290,000 compounds, 1.1% hits; in the data active = binding response below about 67% or above about 130%
MEKK2mut PB1 HTS: signal of MEK5 binding to mutant human MEKK2 PB1 domain; 290,000 compounds, 0.35% hits; AID 1530; percent response, % at 10 µM; bead flow cytometry, Alexa488-MEK5 binding to MEKK2 mutant; in the data active = percent response above about 24%, passing the limit was not always enough
CendR NRP1 mod: modulators of CendR peptide binding to human neuropilin-1. O14786. FAM-RPARPAR peptide binding to NRP-1, fluorescence polarization. inhibition, % at 25 µM. 360,000 compounds, 0.85% hits. AID 602438;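 active = inhibition or corrected inhibition above about 18%, plus a signal ratio from 0.5 to 1.5, limit read from the data, passing the limit was not always enough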
Target sequence (O14786 whole entry, looked up): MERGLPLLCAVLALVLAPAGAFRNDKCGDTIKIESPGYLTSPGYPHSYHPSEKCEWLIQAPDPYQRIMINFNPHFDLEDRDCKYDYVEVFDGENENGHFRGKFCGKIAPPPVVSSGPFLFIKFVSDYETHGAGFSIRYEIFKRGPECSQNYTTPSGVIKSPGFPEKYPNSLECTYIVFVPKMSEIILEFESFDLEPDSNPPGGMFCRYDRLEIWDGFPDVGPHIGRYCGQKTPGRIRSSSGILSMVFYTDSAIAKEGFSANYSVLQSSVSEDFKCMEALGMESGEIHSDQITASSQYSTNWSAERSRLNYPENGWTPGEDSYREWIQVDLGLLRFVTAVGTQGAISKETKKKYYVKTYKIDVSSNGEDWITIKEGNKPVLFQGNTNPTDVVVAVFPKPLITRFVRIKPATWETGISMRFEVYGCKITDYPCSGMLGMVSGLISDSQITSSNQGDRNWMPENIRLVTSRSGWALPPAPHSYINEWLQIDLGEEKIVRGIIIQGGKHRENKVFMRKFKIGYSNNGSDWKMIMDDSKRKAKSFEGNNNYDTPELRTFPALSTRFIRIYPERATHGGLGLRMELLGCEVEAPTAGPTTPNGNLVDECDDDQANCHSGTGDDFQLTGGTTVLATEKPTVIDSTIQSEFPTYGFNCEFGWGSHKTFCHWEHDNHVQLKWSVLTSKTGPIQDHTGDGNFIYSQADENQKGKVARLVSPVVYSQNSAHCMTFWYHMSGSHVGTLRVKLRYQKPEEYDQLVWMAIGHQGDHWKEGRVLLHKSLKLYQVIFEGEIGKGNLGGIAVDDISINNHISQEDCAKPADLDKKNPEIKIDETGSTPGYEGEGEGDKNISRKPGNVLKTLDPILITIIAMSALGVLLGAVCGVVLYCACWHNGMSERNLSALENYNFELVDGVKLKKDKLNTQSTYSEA
MEKK3 PB1 HTS: MEKK3-MEK5 PB1 interaction, increase or decrease | Q99759 | bead-based flow cytometry, Alexa488-MEK5 binding to MEKK3; actives lie on both sides; 0 = blocked by unlabeled MEK5, 100 = vehicle | binding response (% of control), % at 10 µM | 290,000 compounds, 1.4% hits;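 active = binding response more than 3 SD above or below the average of its plate-row segment, actives on both sides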;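 note: Alexa488 bead fluorescence after subtracting the streptavidin-only scavenger bead signal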
SKN-1 inh: C. elegans SKN-1 inhibition | C. elegans VP596 Pgst-4::GFP/RFP ratio, acrylamide-induced, 24 h | AID 624304 | inhibition, % at 21.8 µM | 360,000 compounds, 0.49% hits;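 active = interference check ratio from 0.5 to 1.5 plus GFP to RFP signal ratio inhibition reaching or exceeding a fixed threshold, cut at about 30% in these data, passing the limit was not always enough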
MEKK2wt confirm: raises or lowers MEK5 binding to wildtype human MEKK2, retest. shares compounds with MEKK3 PB1 HTS. bead flow cytometry, Alexa488-MEK5 binding to MEKK2 WT; actives lie on both sides. binding response (% of control), % at 10 µM. 5,900 compounds, 2.4% hits. AID 1892; in the data active = binding response below about 16% or above about 210%; inactive = in between
MEKK2mut confirm: signal of MEK5 binding to mutant human MEKK2, retest | percent response, % at 10 µM | 5,900 compounds, 2% hits | shares compounds with MEKK3 PB1 HTS | bead flow cytometry, Alexa488-MEK5 binding to MEKK2 mutant; in the data active = percent response mostly above about 71%, no sharp cut-off; inactive = mostly below about 38%;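 note: higher means compound restores mutant binding toward wildtype level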
MEKK3-MEK5 inh: confirmation of inhibitors of MEK5 binding to human MEKK3; shares compounds with MEKK3 PB1 HTS; bead flow cytometry, Alexa488-MEK5 binding to MEKK3; active compounds read low; binding response (% of control), % at 10 µM; 5,900 compounds, 1.8% hits;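 active = binding response below 72% of control, or above a set upper limit, though filed actives all read lower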;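 note: lower values mean stronger disruption of MEK5 binding to MEKK3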
Numbers stand for hits; 0 = inactive; - = no result shown; [ ] = dose if it differs, or a comment. Compounds with a hit are over-represented: about 3.2% of the library has one in this group of screens.

SMILES	MEKK2wt PB1 HTS	MEKK2mut PB1 HTS	CendR NRP1 mod	MEKK3 PB1 HTS	SKN-1 inh	MEKK2wt confirm	MEKK2mut confirm	MEKK3-MEK5 inh
O=C(NCC(=O)N(c1cccc(F)c1)C(C(=O)NC1CCCC1)c1cccnc1)c1cccs1 (stereo not drawn)	0	0	0	129.0	0	0	0	0
CC(C)C(OC(=O)C1=Cc2ccccc2OC1)C(=O)NC1CCCC1 (stereo not drawn)	0	0	0	131	36	0	0	0
COc1ccc(CCNC(=O)Nc2ccc3nc([C@@H]4O[C@H](CO)[C@@H](O)[C@H](O)[C@H]4O)[nH]c3c2)cc1Br	-	-	0	-	0	-	-	-
O=C(NCc1cccnc1)C(=O)NCC1OCCCN1S(=O)(=O)c1cc(F)ccc1F (stereo not drawn)	-	-	0	-	0	-	-	-
Oc1ccc(-n2cnnn2)cc1	0	0	0	71[inhibitor]	0	0	0	0
COc1ccccc1NC(=O)NC1(C(=O)N2CCN(C)CC2)CCCCC1	0	0	0	0	0	-	-	-
COc1cccc(C(=O)COC(=O)c2n[nH]c(=O)c3ccccc23)c1	0	0	0	60[inhibitor]	0	0	0	0
Cc1ccc(C(=O)Nc2ccc3c(c2)C(=O)N(C)C3=O)c(C)c1	0	0	0	0	0	-	-	-
O=C(NCCC(F)(F)F)c1cccc2c(-c3ccc(F)c(F)c3)coc12	-	-	0	-	0	-	-	-
CCN(CC)S(=O)(=O)c1ccc2c(c1)c(=O)c(C(=O)NCc1ccco1)cn2C	0	0	0	135.0	0	0	0	0
COCCn1c(=O)[nH]c2cc(C(=O)NCCc3ccc(S(N)(=O)=O)cc3)ccc2c1=O	0	0	0	135	0	0	0	0
N/C(=N\OC(=O)c1ccccc1Cl)c1ccc(Cl)cc1	0	0	0	0	0	-	-	-
c1ccc(OCCCCN2CCCCC2)cc1	0	0	0	0	0	-	-	-
COc1cccc(S(=O)(=O)Nc2ccc(C(O)(C(F)(F)F)C(F)(F)F)cc2)c1	-	-	0	-	0	-	-	-
CC(C)Oc1cccc(NC(=O)C2(C)CCN2C(C)C)c1 (stereo not drawn)	-	-	0	-	0	-	-	-
Cc1ccc(S(=O)(=O)Nc2ccc(NC(=O)Nc3cccc(C(F)(F)F)c3)cc2)cc1	171	54	0	0	0	0	0	0
COc1ccc(CC(=O)N2N=C(C)CC2(O)c2cccnc2)cc1OC (stereo not drawn)	0	0	0	128	0	0	0	0
CCOc1ccccc1NC(=O)Cn1c(=O)oc2ccccc21	0	0	0	0	0	-	-	-
CC(C)C[C@H]1CN(CCCC[C@@H]2CNC(=O)C(=O)N2CC2CCCCC2)C(=O)C(=O)N1CCc1ccc(O)cc1	-	-	0	-	0	-	-	-
CNC(=O)COC(=O)/C=C/c1cn(-c2ccccc2)nc1-c1ccc2c(c1)OCCO2	0	0	0	0	0	-	-	-
c1csc(CNc2ccc3c(c2)OCCO3)c1	0	0	0	131	0	0	0	0
CCOc1cc(/C=N/O)cc(Br)c1OCC	0	0	0	124	0	0	0	0
CCOc1ccc(Br)cc1/C(C)=N\NC1=NCCN1	0	0	0	0	0	-	-	-
CCOc1ccccc1N(CC(=O)N1CCc2ccccc2C1)S(C)(=O)=O	0	0	0	0	0	-	-	-
CC(C)(C)c1ccc(/C=N/NC(=O)c2ccccn2)cc1	-	86.0	0	0	0	0	0	0
SMILES	MEKK2wt PB1 HTS	MEKK2mut PB1 HTS	CendR NRP1 mod	MEKK3 PB1 HTS	SKN-1 inh	MEKK2wt confirm	MEKK2mut confirm	MEKK3-MEK5 inh
COCCCNC(=O)c1ccc2c(c1)OCO2	0	0	0	67[inhibitor]	0	0	0	0
Cc1cc(C)c2nc(NCCCNC(=S)NCCCN(C)C)c(C#N)cc2c1	164	0	0	0	0	0	0	0
CCCCN(C=O)c1c(CC)nc2c(OCc3ccccc3C)cccn12	-	-	0	-	0	-	-	-
O=C(NC1CCN(Cc2ccccc2)CC1)c1ccc(Cn2c(=S)[nH]c3ccc(N4CCOCC4)cc3c2=O)cc1	154	0	0	0	0	0	0	0
CCc1ccccc1NC(=O)CNC(=O)c1ccc(OCc2cn3ccccc3n2)cc1	-	-	0	-	0	-	-	-
Cc1[nH]c2ccc(C(=O)NCCCN3CCCCC3)cc2c1C	0	0	0	0	0	-	-	-
COc1ccc(Cl)cc1N(C(=O)Nc1cccc(Cl)c1)C1=NCC(C)S1 (stereo not drawn)	0	0	0	129	0	0	0	0
CN1CCC2(CC1)N=C(c1ccc(F)cc1)C(=S)N2C(=O)c1ccc(C(C)(C)C)cc1	147	0	0	0	0	0	0	0
CC1Oc2cc3oc4c(O)c(O)ccc4c(=O)c3c(O)c2C1(C)C (stereo not drawn)	0	0	0	0	0	-	-	-
COC(=O)/C(=C/c1ccc2c(c1)c1ccccc1n2C)NC(=O)c1ccccc1	0	0	0	73[inhibitor]	0	0	0	0
CCOc1cc(C2C(C#N)=C(N)Oc3n[nH]c(-c4ccccc4)c32)ccc1O (stereo not drawn)	0	0	0	125.0	0	0	0	0
CC(=O)C1=C(O)C(=O)N(c2ccc(S(=O)(=O)Nc3nccs3)cc2)C1c1ccc([N+](=O)[O-])cc1 (stereo not drawn)	62[inhibitor]	0	0	57[inhibitor]	0	0	0	0
Cc1ccc2nc(Cl)c(C3CC(c4ccco4)=NN3S(C)(=O)=O)cc2c1 (stereo not drawn)	0	0	0	72.0[inhibitor]	0	0	0	0
CC(=O)C1=C(O)C(=O)N(Cc2ccco2)C1c1cccc(F)c1 (stereo not drawn)	0	0	0	129	0	0	0	0
COc1ccccc1C(=O)N/C(=C\c1cn(S(=O)(=O)N(C)C)c2ccccc12)C(=O)N1CCCCC1	0	0	0	0	0	-	-	-
Cc1cccc(NC(=O)CSc2nc(C)c(Cc3ccccc3)c(=O)[nH]2)c1	-	-	0	-	0	-	-	-
Cc1cccc(NC(=O)CCNS(=O)(=O)c2ccc3[nH]c(=O)oc3c2)c1	0	0	0	0	0	-	-	-
CCOC1=C2CN(S(=O)(=O)c3ccc(C)cc3)[C@H](c3cccc4ccccc34)C[C@H]2[C@H]2C(=O)N(c3ccccc3)C(=O)[C@H]2C1	-	-	0	-	0	-	-	-
Cc1nc(COC(=O)c2ccc(CO)cc2)cs1	0.0[inhibitor]	0	0	0.0[inhibitor]	0	0	0	0
O=C(NCc1ccco1)c1ccc(Cn2c(=O)c3ccccc3n(Cc3ccc(Cl)cc3)c2=O)cc1	0	0	0	133.0	0	0	0	0
C/C=C1\COC(C(=O)NCCN2CCCC2)(C(F)(F)F)C=C1C=C1CCCCC1 (stereo not drawn)	141.0	0	0	0	0	0	0	0
Cc1noc(C)c1NC(=O)N(C)C[C@H]1Oc2ccc(NC(=O)NC(C)C)cc2C(=O)N([C@H](C)CO)C[C@H]1C	-	-	0	-	0	-	-	-
CCOc1cc2[nH]c(=S)n(Cc3ccc(C(=O)NCCN(CC)CC)cc3)c(=O)c2cc1OCC	0	29	0	0	0	0	0	0

Screens deposited in PubChem by several laboratories.
